In the supplement of paper PMC3545927:
The list shows a part of the results. The hit rate among all sequences tested is not known here.

Target: furin, P09958
Test: furin cleavage Z-score vs untreated control; higher = more cleavage, active = 3.5 or more, inactive = 1 or less, 8 variable residues between constant flanks
Method in brief: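 The cleavage Z-score was derived for purified furin acting on 8-mer peptides held on magnetic beads and fused to a cDNA oligonucleotide. Digests lasted 7.5, 15 or 30 min at 1:10 enzyme:substrate in 50 mM HEPES pH 7.5 with CaCl2 and NaCl. Sequencing counts of released DNA, log-transformed against furin-free reactions, were lowess-adjusted and scaled by median absolute deviation.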

furin, P09958, sequence (P09958 whole entry): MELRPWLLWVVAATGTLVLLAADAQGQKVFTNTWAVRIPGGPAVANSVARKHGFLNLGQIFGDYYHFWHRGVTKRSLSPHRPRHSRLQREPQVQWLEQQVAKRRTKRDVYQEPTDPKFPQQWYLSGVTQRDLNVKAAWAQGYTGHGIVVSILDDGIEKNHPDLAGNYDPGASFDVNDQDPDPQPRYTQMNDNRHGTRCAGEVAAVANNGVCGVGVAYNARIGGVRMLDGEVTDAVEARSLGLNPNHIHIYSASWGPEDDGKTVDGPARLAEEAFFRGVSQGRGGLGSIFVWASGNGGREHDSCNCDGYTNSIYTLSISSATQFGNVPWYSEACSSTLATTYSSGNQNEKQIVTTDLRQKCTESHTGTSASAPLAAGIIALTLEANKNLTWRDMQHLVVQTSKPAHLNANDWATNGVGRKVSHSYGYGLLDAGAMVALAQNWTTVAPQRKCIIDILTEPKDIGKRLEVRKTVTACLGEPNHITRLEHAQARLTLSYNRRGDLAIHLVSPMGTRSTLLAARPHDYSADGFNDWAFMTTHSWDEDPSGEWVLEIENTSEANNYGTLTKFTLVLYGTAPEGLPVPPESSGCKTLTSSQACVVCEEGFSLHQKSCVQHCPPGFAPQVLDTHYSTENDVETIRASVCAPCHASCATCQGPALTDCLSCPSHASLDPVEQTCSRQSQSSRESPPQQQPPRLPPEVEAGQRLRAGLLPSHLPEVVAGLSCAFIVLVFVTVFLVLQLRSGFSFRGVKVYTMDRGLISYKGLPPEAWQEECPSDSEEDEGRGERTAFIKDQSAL

Sequence | furin cleavage Z-score (7.5 min) | furin cleavage Z-score (15 min) | furin cleavage Z-score (30 min)
CAMEECSQHVAGNASASA [HC1770] | 0.37 (inactive) | -0.816 (inactive) | 0.885 (inactive)
CAGLAGAAIGAGNASASA [HC1077] | 0.0949 (inactive) | -0.583 (inactive) | -1.05 (inactive)
CATTPCSGSRAGNASASA [HC1933] | -1.1 (inactive) | 1.02 | 0.7 (inactive)
CAEWVVCCSMAGNASASA [HC2128] | -0.594 (inactive) | 0.0553 (inactive) | 0.122 (inactive)
CARKRRCSLSAGNASASA [FS-1829] | 4.81 (active) | 7.32 (active) | 6.54 (active)
CARKRRGGPSAGNASASA [FS-2564] | 3.55 (active) | 5.66 (active) | 4.4 (active)
CARKRRTGFGAGNASASA [FS-2978] | -1.31 (inactive) | 1.08 | 1.25
CANKRRGGTAAGNASASA [WN5] | -0.513 (inactive) | -0.365 (inactive) | 0.516 (inactive)
CARKRRTATYAGNASASA [FS-2977] | 4.55 (active) | 6.85 (active) | 6.75 (active)
CARKHPDATYAGNASASA [HC454] | -0.794 (inactive) | -0.15 (inactive) | -3 (inactive)
CATDVVCCSMAGNASASA [HC2118] | 1.2 | 0.0514 (inactive) | -0.681 (inactive)
CAFIPVENLEAGNASASA [HC758] | -2.14 (inactive) | -0.887 (inactive) | -1.28 (inactive)
CAMEECSVHLAGNASASA [HC1730] | -0.159 (inactive) | -0.406 (inactive) | 0.608 (inactive)
CARQGRSGQKAGNASASA [FS-2063] | -0.381 (inactive) | 0.885 (inactive) | -0.813 (inactive)
CAEPRRSRRKAGNASASA [FS-23] | 3.35 | 6.04 (active) | 5.36 (active)
CACRRRRRRKAGNASASA [FS-583] | 7.53 (active) | 8.14 (active) | 6.13 (active)
CAEPLRKKKKAGNASASA [FS-1320] | -0.899 (inactive) | -0.615 (inactive) | -0.879 (inactive)
CAEPHRRRRKAGNASASA [FS-415] | 4.43 (active) | 5.99 (active) | 6.78 (active)
CARRRRKQRKAGNASASA [FS-2791] | 2.34 | 4.43 (active) | 4.61 (active)
CAMDYRGRRKAGNASASA [FS-1544] | -0.964 (inactive) | -0.642 (inactive) | 0.39 (inactive)
CAVYHGAGTRAGNASASA [HC701] | -1.21 (inactive) | -0.779 (inactive) | -0.813 (inactive)
CALLMCAVHPAGNASASA [HC598] | -0.584 (inactive) | -1.05 (inactive) | -0.438 (inactive)

Sequence | furin cleavage Z-score (7.5 min) | furin cleavage Z-score (15 min) | furin cleavage Z-score (30 min)
CALERRSVYTAGNASASA [FS-1986] | -0.7 (inactive) | 0.537 (inactive) | -0.997 (inactive)
CAKTPCSGSWAGNASASA [HC1834] | -1.42 (inactive) | -1.89 (inactive) | -1.1 (inactive)
CAQREVPCHRAGNASASA [HC2442] | 1.83 | 1.74 | 0.0102 (inactive)
CALMRRRRRKAGNASASA [FS-1599] | 8.11 (active) | 10.6 (active) | 8.59 (active)
CAWTVYHGAGAGNASASA [HC700] | -0.0993 (inactive) | 1.58 | 1.31
CAIKKRSLRSAGNASASA [FS-1345] | 6.68 (active) | 5.55 (active) | 5.16 (active)
CASTVRSLRSAGNASASA [FS-566] | 2.72 | 4.24 (active) | 4.81 (active)
CASTPCSAHSAGNASASA [HC2577] | -0.571 (inactive) | 0.484 (inactive) | 1.4
CARRRKSASDAGNASASA [FS-2074] | -0.354 (inactive) | -0.175 (inactive) | 0.845 (inactive)
CAEVPCHRPIAGNASASA [HC2404] | 0.502 (inactive) | -0.467 (inactive) | 1.19
CAVVCCSQSYAGNASASA [HC2062] | 1.31 | 2.95 | 0.942 (inactive)
CALSHRSKRSAGNASASA [FS-1031] | 12.7 (active) | 12.6 (active) | 11.4 (active)
CARTHRSKRSAGNASASA [FS-957] | 11.6 (active) | 11.5 (active) | 8.26 (active)
CARRRRDLGGAGNASASA [FS-1866] | 3.6 (active) | 2.23 | 1.75
CARRRRRPGGAGNASASA [FS-3065] | -0.191 (inactive) | -1.18 (inactive) | -0.53 (inactive)
CARHRRILQAAGNASASA [FS-2025] | -0.809 (inactive) | 0.0867 (inactive) | -0.324 (inactive)
CARRRKDDYAAGNASASA [FS-2073] | 0.651 (inactive) | 0.661 (inactive) | -1.05 (inactive)
CARRRGDSRGAGNASASA [HC732] | -0.828 (inactive) | -0.656 (inactive) | -0.847 (inactive)
CARRRRDTHFAGNASASA [FS-2785] | 8.52 (active) | 11.4 (active) | 10.2 (active)
CARRRRDHHMAGNASASA [FS-1838] | 7.82 (active) | 8.82 (active) | 7.36 (active)
CARRRRDLQAAGNASASA [FS-2075] | 8.41 (active) | 10.5 (active) | 8.73 (active)
